This is an account of results in PubChem BioAssay (NCATS).

Results filed as inconclusive are left out. Unmarked numbers belong to inactive results. Activity calls are given as the source filed them. Calls come from the whole dose curve; as a rule, active = well fitted cell-killing curve with a large enough effect; inconclusive = small, poorly fitted or top-dose-only effect, or effect the other way; inactive = no such curve, though single readings can be large or run the other way.
Potency is the fitted concentration of half-maximal effect.

A short description of this test: Quantitative High-Throughput drug screen in 47 multiple myeloma cell lines against the NCATS MIPE library collection: VP6_DJ cell viability assay (AID 1919867). Note: nearly all actives have a fitted effect of over 40% in size. The settings on record: ATP luminescence, 48 h; series mostly up to 45.8 µM; viability (% of DMSO): at the top concentration. The text has this:
PI: Beverly A. Mock Ph.D.
Laboratory of Cancer Biology and Genetics,
Center for Cancer Research, National Cancer Institute,
National Institute of Health, Bethesda, Maryland
Drug resistance and disease progression are common in multiple myeloma (MM) patients, underscoring the need for new therapeutic combinations. […] We hypothesized that effective combinations would reduce MYC expression and enhance p16 activity. […] These preclinical data identify potentially useful drug combinations for evaluation in drug-resistant MM and reveal potential mechanisms of combined drug sensitivity.
Described herein is the primary MIPE qHTS used to cherrypick compounds. Validated compounds were then further tested for potential synergistic activiy.
[1] Peat TJ, Gaikwad SM, Dubois W, Gyabaah-Kessie N, Zhang S, Gorjifard S, Phyo Z, Andres M, Hughitt VK, Simpson RM, Miller MA, Girvin AT, Taylor A, Williams D, D'Antonio N, Zhang Y, Rajagopalan A, Flietner E, Wilson K, Zhang X, Shinn P, Klumpp-Thomas C, McKnight C, Itkin Z, Chen L, Kazandijian D, Zhang J, Michalowski AM, Simmons JK, Keats J, Thomas CJ, Mock BA. Drug combinations identified by high-throughput screening promote cell cycle transition and upregulate Smad pathways in myeloma. Cancer Lett. 2023 Aug 1;568:216284. doi: 10.1016/j.canlet.2023.216284. Epub 2023 Jun 24. PMID: 37356470; PMCID: PMC10408729.
SEQUENCE No. (e.g., 1, 2, 3, etc.); […] (e.g., Cells, Incubation, Reagent, etc.); VALUE and DESCRIPTION.
1; Cells; 5 uL; white, solid bottom 1536-well Greiner assay plate.
2; Compounds; 23 nL; Kalypsis pin tool (Wako USA) equipped with a 1536-well pin head to transfer to the assay plates.
3; Incubation; 48 hours; 37C incubation.
4; Reagent;5uL; CellTiter Glo (Promega).
5; Detector; 425V; Luminescence; Viewlux PerkinElmer.
NOTES (numbers refer to Sequence numbers above)
1. The cell-based screening methods employed in this study were like those previously published. Briefly, the corresponding myeloma cell lines were screened in 1,536-well plates with 500 cells, 5-uL per well for inhibition of cell viability (assessed by measuring ATP levels with CellTiterGlo).
2. NCATS MIPE 4.0 library of approved and investigational drugs were added using the Kalypsis pin tool. Wells treated with DMSO only for 100% viability and media only for 0% viability were used as controls.
3. The assay plates were covered and incubated for 48 hours in a 37C, 5% CO2 incubator with controlled humidity.
4. After 48 hours, CellTilter-GloTM luminescent substrate mix (Promega) reagent was added to the assay plate and plates we incubated for 5 min at room temperature.
5. Signal was measured as median relative luminescence units on a ViewLux (PerkinElmer) multiplate reader.
[1] Heske CM, Davis MI, Baumgart JT, Wilson K, Gormally MV, Chen L, Zhang X, Ceribelli M, Duveau DY, Guha R, Ferrer M, Arnaldez FI, Ji J, Tran HL, Zhang Y, Mendoza A, Helman LJ, Thomas CJ. Matrix Screen Identifies Synergistic Combination of PARP Inhibitors and Nicotinamide Phosphoribosyltransferase (NAMPT) Inhibitors in Ewing Sarcoma. Clin Cancer Res. 2017 Dec 1;23(23):7301-7311. doi: 10.1158/1078-0432.CCR-17-1121. Epub 2017 Sep 12. PMID: 28899971; PMCID: PMC6636827.
As for `CC(Oc1ccc(O)cc1)(P(=O)(O)O)P(=O)(O)O`, the “viability (% of DMSO)” value is 112%.

On to `CN(CC(=O)N(Cc1ccc(C2CCCCC2)cc1)c1ccc(C(=O)O)c(O)c1)S(=O)(=O)c1c(F)c(F)c(F)c(F)c1F`, for which the Potency was 8.33 µM (active).

For the molecule `CNC(=O)c1ccc(Nc2cc(Nc3ccccc3S(=O)(=O)C(C)C)c3cc[nH]c3n2)nc1`, the Potency was 0.526 µM (active).

Regarding `CN(C)c1ccc2cc(C(=O)N[C@@H](CCCN=C(N)CCl)C(=O)NCc3ccccc3)ccc2c1`, the Potency is 4.69 µM (active).

Regarding `CCCCC(=O)O[C@]1(C(=O)CO)[C@@H](C)C[C@H]2[C@@H]3CCC4=CC(=O)C=C[C@]4(C)[C@@]3(F)[C@@H](O)C[C@@]21C`, the Potency is 14.8 µM (active).

Regarding `NC(=O)c1ncn([C@@H]2O[C@H](CO)[C@@H](O)[C@@H]2O)c1O`, the “viability (% of DMSO)” value is 105%.

Regarding `N#CC(=Cc1ccc(O)c(O)c1)C(=O)NCc1ccccc1`, the Potency is 18.7 µM (active).

Regarding `c1ccc2c(Oc3nc(Nc4ccc(N5CCOCC5)cc4)c4ncn(C5CCCCC5)c4n3)cccc2c1`, the Potency was 14.8 µM (active).

Regarding `CC(=O)N[C@@H]1[C@H](O[C@@H]2c3ccc(c(Cl)c3)Oc3cc4cc(c3O[C@H]3O[C@H](CO)[C@@H](O)[C@H](O)[C@H]3NC(=O)CCCCCCCC(C)C)Oc3ccc(cc3Cl)C[C@H]3NC(=O)[C@H](N)c5ccc(O)c(c5)Oc5cc(O)cc(c5)[C@H](NC3=O)C(=O)N[C@H]4C(=O)N[C@H]3C(=O)N[C@@H]2C(=O)N[C@@H](C(=O)O)c2cc(O)cc(O[C@H]4O[C@H](CO)[C@@H](O)[C@H](O)[C@H]4O)c2-c2cc3ccc2O)O[C@H](CO)[C@@H](O)[C@@H]1O`, the “viability (% of DMSO)” value was 110%.

As to `CC(C=CC1=C(C)CCCC1(C)C)=CC=CC(C)=CC(=O)Nc1ccc(O)cc1`, the Potency was 12.1 µM (active).

Turning to `CC(C)NC[C@@H](C(=O)N1CCN(c2ncnc3c2[C@H](C)C[C@H]3O)CC1)c1ccc(Cl)cc1`, the Potency is 0.833 µM (active).

For the molecule `CC(C(C)N1CC(=O)NC(=O)C1)N1CC(=O)NC(=O)C1` (stereo not given), the “viability (% of DMSO)” value was 144%.

With `COc1ccc(S(=O)(=O)Nc2cc(-c3c(O)ccc4ccccc34)c(O)c3ccccc23)cc1`, the Potency is 9.35 µM (active).

As for `CCCCCCCCCCCCCCCC(=O)OC[C@@H](NC(=O)C(Cl)Cl)[C@H](O)c1ccc([N+](=O)[O-])cc1`, the “viability (% of DMSO)” value is 138%.

Turning to `COc1cc(OC)cc(-c2ccc3ncc4ccc(=O)n(-c5ccc(N6CCNCC6)c(C(F)(F)F)c5)c4c3c2)c1`, the Potency was 2.64 µM (active).

Turning to `C=C(C)[C@@H]1CC[C@]2(C)CC[C@]3(C)[C@H](CC[C@@H]4[C@@]5(C)CC[C@H](O)C(C)(C)[C@H]5CC[C@]43C)[C@@H]12`, the “viability (% of DMSO)” value was 144%.

Take `CCC[C@H]1C[C@H](C(=O)N[C@@H]([C@@H]2O[C@@H](SC)[C@@H](O)[C@@H](O)[C@@H]2O)[C@H](C)Cl)N(C)C1`: the “viability (% of DMSO)” value is 108%.

Regarding `CCNC(=O)Nc1ccc(-c2nc3c(c(N4CCOC[C@H]4C)n2)CCN(C2COC2)C3)cc1`, the Potency was 1.05 µM (active).

As to `CC(C=CC=C(C)C=CC1=C(C)CCCC1(C)C)=CC=CC=C(C)C=CC=C(C)C=CC1=C(C)CCCC1(C)C`, the Potency was 23.5 µM (active).

Regarding `CCCCCCCCCCCC(CC1OC(=O)C1CCCCCC)OC(=O)C(CC(C)C)NC=O` (stereo not given), the Potency is 7.43 µM (active).

On to `Cc1ccc2nc(NCCN)c3ncc(C)n3c2c1`, for which the Potency was 5.26 µM (active).

With `CC(=O)O[C@H]1C[C@@H]2CC[C@H]3[C@H]4C[C@H]([N+]5(C)CCCCC5)[C@@H](OC(C)=O)[C@@]4(C)CC[C@@H]3[C@@]2(C)C[C@H]1N1CCCCC1`, the “viability (% of DMSO)” value was 150%.

In the case of `CCOC(=O)N1CCN([N+]([O-])=NOc2ccc([N+](=O)[O-])cc2[N+](=O)[O-])CC1`, the Potency is 2.35 µM (active).

In the case of `N#Cc1c(NC(=O)c2cccc3ccccc23)sc2c1CCCC2`, the Potency is 0.296 µM (active).

For `CC(=O)O[C@]1(C(C)=O)CC[C@H]2[C@@H]3C=C(C)C4=CC(=O)CC[C@]4(C)[C@@H]3CC[C@@]21C`, the Potency is 7.43 µM (active).

On to `COc1cc(O)c2c(c1)C1OC1C[C@H](O)[C@H](O)C(=O)C=CC[C@H](C)OC2=O` (stereo not given in full), for which the Potency was 1.66 µM (active).

As to `CC[C@H]1OC(=O)[C@H](C)[C@@H](O[C@H]2C[C@@](C)(OC)[C@@H](O)[C@H](C)O2)[C@H](C)[C@@H](O[C@@H]2O[C@@H](C)C[C@H](N(C)C)[C@@H]2O)[C@](C)(O)C[C@@H](C)C(=O)[C@H](C)[C@@H](O)[C@]1(C)O`, the “viability (% of DMSO)” value was 114%.

In the case of `NC1=N[C@H]2[C@H](CS[C@H]2CCCCC(=O)O)N1`, the “viability (% of DMSO)” value is 128% [at 23.2 µM].

As to `C#CCC(Cc1cnc2nc(N)nc(N)c2n1)c1ccc(C(=O)N[C@@H](CCC(=O)O)C(=O)O)cc1` (stereo not given in full), the Potency was 0.118 µM (active).

In the case of `OCCN1C[C@H](O)[C@@H](O)[C@H](O)[C@@H]1CO`, the “viability (% of DMSO)” value is 135%.

Turning to `COc1ccc(Nc2cc(-c3cnc(N)nc3)nc(N3CCOCC3)n2)cn1`, the Potency was 5.26 µM (active).

For the molecule `CN[C@H]1[C@@H](O)[C@@H]2O[C@@H]3O[C@H](C)CC(=O)[C@]3(O)O[C@@H]2[C@@H](NC)[C@H]1O`, the Potency is 1.87 µM (active).

Turning to `c1ccc(CNc2nc(NCc3ccccc3)c3ccccc3n2)cc1`, the Potency was 8.33 µM (active).

Turning to `CCC(C(=O)O)C1CCC(C)C(C(C)C(O)C(C)C(=O)C(CC)C2OC3(C=CC(O)[C@@]4(CC[C@](C)(C5CC[C@@](O)(CC)C(C)O5)O4)O3)C(C)CC2C)O1` (stereo not given in full), the Potency is 2.09 µM (active).

As for `CN1CCc2c(c3ccccc3n2Cc2ccc(C(=O)NO)cc2)C1`, the Potency is 9.35 µM (active).

For `C[C@@H](NCc1cc2ccccc2[nH]1)c1cccc2ccccc12`, the “viability (% of DMSO)” value was 90.3%.

As to `NS(=O)(=O)OC[C@@H]1C[C@@H](n2ccc3c(N[C@H]4CCc5ccccc54)ncnc32)C[C@H]1O`, the Potency is 1.48 µM (active).

For the molecule `Cc1[nH]c(C=C2C(=O)Nc3ccccc32)c(C)c1CCC(=O)O`, the Potency is 13.2 µM (active).

For `COc1ccc(S(=O)(=O)Nc2cccnc2Nc2ccc(O)cc2)cc1`, the Potency is 0.187 µM (active).

Regarding `C[C@@H](Oc1ccc2[nH]nc(C=Cc3cnn(CCO)c3)c2c1)c1c(Cl)cncc1Cl`, the Potency is 1.32 µM (active).
